Experimental data as given in PubChem BioAssay (EPA / NIEHS).
The source made the active and inactive calls. The calls were made as follows: active = hit-call score of the fitted dose curve at least 0.9, where 1 is the maximum; inactive = score below 0.9.

Read-out: Transforming growth factor beta 1 (TGFb1), TGFB1 (gene 7040)
Test: BSK_KF3CT_TGFb1: BioMAP Diversity Plus: KF3CT Assay for Transforming growth factor beta 1 (TGFb1) Biomarker Activity (AID 2283072)
Details: primary human keratinocytes with fibroblasts; actives raise or lower the signal
How it was run: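 Primary human skin cells (keratinocytes, foreskin fibroblasts) were co-cultured, exposed to test chemical and sampled at 24 h. TGF-b1 levels were measured by ELISA and fitted bidirectionally relative to DMSO.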

SMILES	outcome	AC50
O=C(O)CCN(C1(C(=O)NO)CCCC1)S(=O)(=O)c1ccc(Oc2ccc(F)cc2)cc1	inactive	–
COc1cccc(-c2ccc(/C=C\CN3CCCCCC3)cc2Cl)c1	–	33.3 µM (active)
O=C(OC[C@H]1O[C@@H](OC(=O)c2cc(O)c(O)c(OC(=O)c3cc(O)c(O)c(O)c3)c2)[C@H](OC(=O)c2cc(O)c(O)c(OC(=O)c3cc(O)c(O)c(O)c3)c2)[C@@H](OC(=O)c2cc(O)c(O)c(OC(=O)c3cc(O)c(O)c(O)c3)c2)[C@@H]1OC(=O)c1cc(O)c(O)c(OC(=O)c2cc(O)c(O)c(O)c2)c1)c1cc(O)c(O)c(OC(=O)c2cc(O)c(O)c(O)c2)c1	–	3.09 µM (active)
Clc1nc(Cl)c(Cl)c(Cl)c1Cl	inactive	–
COc1ccc(/C=C/S(=O)(=O)NC(=O)c2ccc(C)cc2Cl)cc1	inactive	–
COC(=O)CC(=O)OC	inactive	–
O=c1[nH]c2ccc(S(=O)CCN3CCC(Cc4ccc(F)cc4)CC3)cc2o1 (stereo unspecified)	inactive	–
CC[C@H](C)C(=O)O[C@H]1C[C@@H](C)C=C2C=C[C@H](C)[C@H](CC[C@@H]3C[C@@H](O)CC(=O)O3)[C@H]21	–	33.3 µM (active)
Cc1c(-c2cccnc2)c2ccccc2n1CCCCC(=O)O	inactive	–

Read-out: C-C motif chemokine 2 (Homo sapiens) (UniProt P13500)
Test: BSK_KF3CT_MCP1: BioMAP Diversity Plus: KF3CT Assay for Monocyte Chemoattractant Protein 1 (MCP1/CCL2) Biomarker Activity (AID 2283073)
Details: primary human keratinocytes with fibroblasts; actives raise or lower the signal
How it was run: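 Biomarker MCP-1 is measured by ELISA in primary human keratinocytes co-cultured with foreskin fibroblasts, 24 h after chemical treatment; DMSO serves as the negative control and activity baseline.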

SMILES	AC50	outcome
CCCCCCc1ccc(O)cc1O	26.2 µM (active)	–
COc1ccc2sc(C(=O)Nc3nnn[nH]3)c(OC(C)C)c2c1	16.7 µM (active)	–
CN(C)c1ccc(N=NS(=O)(=O)O)cc1	–	inactive
Nc1nc2ncc(CNc3ccc(C(=O)N[C@@H](CCC(=O)O)C(=O)O)cc3)nc2c(=O)[nH]1	–	inactive
CCn1nc(Cc2ccccc2)cc1C1CCN(C[C@H]2C[C@H](N(C)[C@@H](C(=O)O)C(C)C)C[C@@H]2c2cccc(F)c2)CC1	–	inactive
Cc1ccc(C)c(O)c1	–	inactive
C=CC(=C)CCC=C(C)C	–	inactive
O=C1OC(=O)C2C3C=CC(C3)C12 (stereo unspecified)	–	inactive
CCOC(=O)COc1ccc2c(c1)CC(NCC(O)c1cccc(Cl)c1)CC2 (stereo unspecified)	–	inactive
CCOCCOCCOCCO	–	inactive
CCCC(=O)OCC	–	inactive
O=C(O)c1cc(N=Nc2ccc(S(=O)(=O)Nc3ccccn3)cc2)ccc1O	–	inactive
O=C(NS(=O)(=O)/C=C/c1ccccc1)c1ccc(F)cc1Cl	–	inactive
C[C@](N)(Cc1ccc(O)c(O)c1)C(=O)O	–	inactive
CCCCC(CC)COC(=O)CCCCCCCCC(=O)OCC(CC)CCCC (stereo unspecified)	3.97 µM (active)	–
CCCCCCCCCCCCc1ccccc1	–	inactive
O=P(OC(CCl)CCl)(OC(CCl)CCl)OC(CCl)CCl	–	inactive
CNS(=O)(=O)c1cc(C(=O)N2CCC(CCN3C4CCC3CC(n3c(C)nc5ccccc53)C4)(c3cccc(F)c3)CC2)c(Cl)cc1F (stereo unspecified)	–	inactive
Oc1ccc2c(c1)-c1ccccc1C2	–	inactive
CC(C)CCCCCCOC(=O)c1ccc(C(=O)OCCCCCCC(C)C)c(C(=O)OCCCCCCC(C)C)c1	–	inactive
O=C(O)CCN(C1(C(=O)NO)CCCC1)S(=O)(=O)c1ccc(Oc2ccc(F)cc2)cc1	–	inactive
COc1cccc(-c2ccc(/C=C\CN3CCCCCC3)cc2Cl)c1	28.5 µM (active)	–
O=C(OC[C@H]1O[C@@H](OC(=O)c2cc(O)c(O)c(OC(=O)c3cc(O)c(O)c(O)c3)c2)[C@H](OC(=O)c2cc(O)c(O)c(OC(=O)c3cc(O)c(O)c(O)c3)c2)[C@@H](OC(=O)c2cc(O)c(O)c(OC(=O)c3cc(O)c(O)c(O)c3)c2)[C@@H]1OC(=O)c1cc(O)c(O)c(OC(=O)c2cc(O)c(O)c(O)c2)c1)c1cc(O)c(O)c(OC(=O)c2cc(O)c(O)c(O)c2)c1	–	inactive
Clc1nc(Cl)c(Cl)c(Cl)c1Cl	–	inactive
COc1ccc(/C=C/S(=O)(=O)NC(=O)c2ccc(C)cc2Cl)cc1	–	inactive
COC(=O)CC(=O)OC	–	inactive
O=c1[nH]c2ccc(S(=O)CCN3CCC(Cc4ccc(F)cc4)CC3)cc2o1 (stereo unspecified)	–	inactive
CC[C@H](C)C(=O)O[C@H]1C[C@@H](C)C=C2C=C[C@H](C)[C@H](CC[C@@H]3C[C@@H](O)CC(=O)O3)[C@H]21	32.5 µM (active)	–
Cc1c(-c2cccnc2)c2ccccc2n1CCCCC(=O)O	–	inactive

Read-out: Matrix Metallopeptidase 9 (MMP9), MMP9 (gene 4318)
Test: BSK_KF3CT_MMP9: BioMAP Diversity Plus: KF3CT Assay for Matrix Metallopeptidase 9 (MMP9) Biomarker Activity (AID 2283074);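 as to AC50: MMP9 protein level quantified by ELISA in the co-culture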
Details: primary human keratinocytes with fibroblasts; actives raise or lower the signal
How it was run: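 Human keratinocyte and foreskin fibroblast co-culture exposed to chemicals for 24 h; MMP9 biomarker measured by ELISA, bidirectional fitting relative to DMSO; cytotoxicity tracked by SRB total protein staining in parallel cultures.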

SMILES	AC50	outcome
CCCCCCc1ccc(O)cc1O	34.1 µM (active)	–
COc1ccc2sc(C(=O)Nc3nnn[nH]3)c(OC(C)C)c2c1	27 µM (active)	–
CN(C)c1ccc(N=NS(=O)(=O)O)cc1	–	inactive
Nc1nc2ncc(CNc3ccc(C(=O)N[C@@H](CCC(=O)O)C(=O)O)cc3)nc2c(=O)[nH]1	–	inactive
CCn1nc(Cc2ccccc2)cc1C1CCN(C[C@H]2C[C@H](N(C)[C@@H](C(=O)O)C(C)C)C[C@@H]2c2cccc(F)c2)CC1	–	inactive
Cc1ccc(C)c(O)c1	–	inactive
C=CC(=C)CCC=C(C)C	–	inactive
O=C1OC(=O)C2C3C=CC(C3)C12 (stereo unspecified)	–	inactive
CCOC(=O)COc1ccc2c(c1)CC(NCC(O)c1cccc(Cl)c1)CC2 (stereo unspecified)	–	inactive
CCOCCOCCOCCO	–	inactive
CCCC(=O)OCC	–	inactive
O=C(O)c1cc(N=Nc2ccc(S(=O)(=O)Nc3ccccn3)cc2)ccc1O	–	inactive
O=C(NS(=O)(=O)/C=C/c1ccccc1)c1ccc(F)cc1Cl	–	inactive
C[C@](N)(Cc1ccc(O)c(O)c1)C(=O)O	–	inactive
CCCCC(CC)COC(=O)CCCCCCCCC(=O)OCC(CC)CCCC (stereo unspecified)	–	inactive
CCCCCCCCCCCCc1ccccc1	–	inactive
O=P(OC(CCl)CCl)(OC(CCl)CCl)OC(CCl)CCl	–	inactive
CNS(=O)(=O)c1cc(C(=O)N2CCC(CCN3C4CCC3CC(n3c(C)nc5ccccc53)C4)(c3cccc(F)c3)CC2)c(Cl)cc1F (stereo unspecified)	20 µM (active)	–
Oc1ccc2c(c1)-c1ccccc1C2	–	inactive
CC(C)CCCCCCOC(=O)c1ccc(C(=O)OCCCCCCC(C)C)c(C(=O)OCCCCCCC(C)C)c1	–	inactive
O=C(O)CCN(C1(C(=O)NO)CCCC1)S(=O)(=O)c1ccc(Oc2ccc(F)cc2)cc1	–	inactive
COc1cccc(-c2ccc(/C=C\CN3CCCCCC3)cc2Cl)c1	28 µM (active)	–
O=C(OC[C@H]1O[C@@H](OC(=O)c2cc(O)c(O)c(OC(=O)c3cc(O)c(O)c(O)c3)c2)[C@H](OC(=O)c2cc(O)c(O)c(OC(=O)c3cc(O)c(O)c(O)c3)c2)[C@@H](OC(=O)c2cc(O)c(O)c(OC(=O)c3cc(O)c(O)c(O)c3)c2)[C@@H]1OC(=O)c1cc(O)c(O)c(OC(=O)c2cc(O)c(O)c(O)c2)c1)c1cc(O)c(O)c(OC(=O)c2cc(O)c(O)c(O)c2)c1	6.1 µM (active)	–
Clc1nc(Cl)c(Cl)c(Cl)c1Cl	–	inactive
COc1ccc(/C=C/S(=O)(=O)NC(=O)c2ccc(C)cc2Cl)cc1	–	inactive
COC(=O)CC(=O)OC	–	inactive
O=c1[nH]c2ccc(S(=O)CCN3CCC(Cc4ccc(F)cc4)CC3)cc2o1 (stereo unspecified)	–	inactive
Cc1c(-c2cccnc2)c2ccccc2n1CCCCC(=O)O	–	inactive
